# DT40 TDP1 no CPT = qHTS for Inhibitors of human tyrosyl-DNA phosphodiesterase 1 (TDP1): qHTS in cells in absence of CPT | DT40 Tdp1-/- hTDP1 cells, no CPT, ATP luminescence, 48 h | 15% of 420,000 active | Potency, µM (highest dose often 46.2 µM), for inactives: at the highest dose activity change, negative = growth inhibition, usual class: inhibitors; note: potency is the fitted concentration of half-maximal effect; % is set by controls: 0 for no effect and ±100 for the full control effect; nearly all actives have a fitted effect of over 55% in size
#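 Cells were dispensed at 400 per well, compounds added by pin tool, plates incubated ≥48 hr at 37 °C, then CellTiter-Glo added for 30 min at room temperature before luminescence reading. Line: DT40 Tdp1-/- complemented with hTDP1; camptothecin omitted.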
# IL1B secr inh = inhibitors of inflammasome signaling (IL-1 beta secretion). THP-1 LPS/ATP IL-1B secretion, AlphaLISA, 16 h; hits give low values. 4.7% of 360,000 active. activity change, % at 57.5 µM; in the data active = activity change below about -50%; inconclusive = mostly about -30% to -49%; note: % is set by controls: 0 for no effect and ±100 for the full control effect
#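 THP-1 cells pretreated 1 hr with compounds (up to 57.5 uM final), then stimulated with LPS (250 ng/mL final) plus ATP (1.25 mM final); secreted IL-1B measured by AlphaLISA after 16 hr, decreased signal indicating inhibition.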
# TGFb inhibitor = TGF-b pathway inhibition. HepG2 CAGA-GFP TGF-b/SMAD3 reporter, GFP fluorescence, 18 h; TGF-beta stimulated, 500 pg/mL final. Potency, µM (doses to about 46.1 µM), inactives show at the top dose activity, negative = inhibition, hits mostly inhibitors. 1.2% of 410,000 active. AID 588855; note: potency is the fitted concentration of half-maximal effect; % is set by controls: 0 for no effect and ±100 for the full control effect; nearly all actives have a fitted effect of over 65% in size
#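 Cell-based qHTS in HEPG2 carrying a CAGA-GFP Smad reporter; compounds added before 500 pg/mL final TGF-beta, 18 h incubation at 37 degrees C, GFP fluorescence quantified per cell by imaging cytometry.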
# HepG2 viability = kills HepG2 cells in TGF-b inhibitor counter-screen. Potency, µM (highest dose often 46.1 µM), for inactives: top-dose activity change, negative = cytotoxicity, hits mostly cytotoxic. HepG2 CAGA-GFP viability, ATP luminescence, 18 h. 0.76% of 410,000 active; note: potency is the fitted concentration of half-maximal effect
#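 CellTiter-Glo luminescence gave cytotoxicity after 18 hours at 37 degrees C. The cells were HepG2 CAGA-GFP in 1% FBS DMEM, stimulated with 500 pg/mL TGF-beta after compound addition. %Activity was normalised to no-cell wells (complete cell-killing) and DMSO (no toxicity), and curves were fitted and classified.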
# TDP1 cell CPT = DT40-hTDP1 cell growth loss with CPT | chicken DT40 Tdp1-/-;hTDP1 cells + 20 nM CPT, ATP luminescence, 48 h | Potency, µM (titrated, usually from 46.2 µM), for inactives: top-dose activity change, negative = growth inhibition, actives largely listed as inhibitors | 12% of 420,000 active | AID 686979; note: potency is the fitted concentration of half-maximal effect; % is set by controls: 0 for no effect and ±100 for the full control effect; nearly all actives have a fitted effect of over 55% in size
#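 Cell growth measured by CellTiter-Glo luminescence after a minimum 48 h, 37 C compound exposure with 20 nM CPT in Tdp1-knockout DT40 cells stably expressing hTDP1, seeded 400/well; qHTS titration format.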
# ASM inhibitor = blocks human secretory acid sphingomyelinase; P17405; placental ASM, HMU-PC fluorogenic substrate, 60 min; Potency, µM (series often up to 57.5 µM), for the others: at the top dose activity change, negative = inhibition, actives largely listed as inhibitors; 0.006% of 340,000 active; AID 504937; note: potency is the fitted concentration of half-maximal effect
# Target sequence (P17405 47-631 limits assumed): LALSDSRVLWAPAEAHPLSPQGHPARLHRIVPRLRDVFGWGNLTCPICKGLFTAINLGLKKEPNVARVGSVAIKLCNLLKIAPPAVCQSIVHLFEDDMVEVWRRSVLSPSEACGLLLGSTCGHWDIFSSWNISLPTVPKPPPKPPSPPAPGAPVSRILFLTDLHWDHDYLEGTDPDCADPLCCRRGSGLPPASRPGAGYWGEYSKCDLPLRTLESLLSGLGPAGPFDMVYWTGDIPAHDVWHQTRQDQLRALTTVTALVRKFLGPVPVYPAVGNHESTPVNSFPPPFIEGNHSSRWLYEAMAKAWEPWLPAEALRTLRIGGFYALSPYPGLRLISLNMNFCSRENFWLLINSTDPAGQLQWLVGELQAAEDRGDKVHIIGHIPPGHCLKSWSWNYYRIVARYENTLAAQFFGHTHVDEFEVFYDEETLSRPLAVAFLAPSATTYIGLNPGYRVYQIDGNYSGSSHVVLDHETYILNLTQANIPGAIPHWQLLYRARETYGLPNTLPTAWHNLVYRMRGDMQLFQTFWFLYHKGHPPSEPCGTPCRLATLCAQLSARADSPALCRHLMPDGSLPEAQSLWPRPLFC
#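 Fluorescence read-out (Ex 386 nm, Em 447 nm) after stopping the reaction at pH 10. Enzyme: ASM from human placenta; substrate HMU-PC0, 9 uM final; 60 min, 37 °C. Compound preincubation 10 min, ambient temperature.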
# The depositor's hits bear a star; i = inactive; ? = inconclusive; . = not tested or not shown; [ ] = another dose, or the depositor's remark. This is a sample that favours compounds with a hit; in the whole collection about 19% have one here. Unless noted, calls come from the whole dose curve; as a rule, active = well fitted curve in the direction sought with a large enough effect; inconclusive = small, poorly fitted or top-dose-only effect, or another doubt; inactive = no such curve, though single readings can be large; an effect the other way counts as inactive or inconclusive.
SMILES,DT40 TDP1 no CPT,IL1B secr inh,TGFb inhibitor,HepG2 viability,TDP1 cell CPT,ASM inhibitor
Cc1ccccc1NC(=S)N(Cc1ccccc1)Cc1cccnc1,-6.6%,-60.2*,1.4%,-4.9%,-0.4%,-1.2%
Cc1ccc2c(CNC3CCCC3)c(C(=O)O)n(Cc3ccc(F)cc3)c2c1,-18.1%,.,?,-29.3%,-6.8%,.
O=[N+]([O-])c1ccc(N=Nc2ccc(O)c3ccccc23)cc1,2.59µM*,-76.2*,?,12.6µM*,14.6µM*,-6.2%
COC(=O)c1ccc(Sc2nnnn2-c2ccccc2)c([N+](=O)[O-])c1,23.1µM*,-9.9,-6.7%,-14.6%,16.4µM*,-5.5%
COC(=O)c1sc2cccc(F)c2c1S(=O)(=O)N1CCN(c2cccc(OC)c2)CC1,?,.,?,-36.9%,?,.
CC(C)Oc1ccc(C(=O)Nc2nnc(C3=COCCO3)o2)cc1,?,4.3,-1.8%,-11.3%,18.4µM*,0.6%
COCCNC(=O)/C(C#N)=C/c1cccc(NC(=O)c2ccccc2Cl)c1,?,-8.3,1.6%,-79.0%,?,1.2%
CCN(CC)S(=O)(=O)c1ccc(-c2nnc3sc4cccc(C)c4n23)cc1,?,11.4,-1.1%,-27.4%,23.1µM*,1.4%
Nc1sc(-c2ccccc2)cc1C(=O)NCCc1ccc(Cl)cc1,16.4µM*,-17.9,.,.,23.1µM*,.
Cc1ccc(-c2c[n+](CC(=O)Nc3cc(=O)n(C)c(=O)n3C)c3n2CCC3)cc1,14.6µM*,0.0,-25.3%,-5.2%,?,-2.2%
CNc1ccccc1C(C)(C)c1cc(-c2cccc(OC)c2)no1,5.17µM*,7.4,-6.2%,-27.1%,4.61µM*,-0.9%
CCOC(=O)c1c(C)oc2nc(C)nc(NCC3CCN(Cc4ccc(C)cc4)CC3)c12,-23.6%,.,23.7%,-0.4%,?,.
Cc1ccc(CNC(=O)Cn2ccn(-c3cc(C)cc(C)c3)c(=O)c2=O)cc1,-17.9%,.,-13.3%,-3.0%,-1.6%,.
COc1ccccc1CNC(=O)CCCCn1c(=O)c2ccccc2n(Cc2c(C)cc(C)cc2C)c1=O,-1.3%,.,3.6%,-4.3%,-15.9%,.
CCN1CCN(CCC(=O)Nc2ccc(Br)cc2)CC1,-1.0%,10.2,-5.6%,3.0%,-26.1%,65.1%
O=S(=O)(c1cccc2nsnc12)N1CCN(Cc2ccccc2)CC1,-22.3%,8.9,?,-1.7%,-3.7%,2.1%
CCOC(=O)c1cnn(-c2ccccc2)c1NC(=O)CN1CCCCC1,-8.9%,-2.6,-1.1%,15.6%,13.5%,4.8%
COc1cc2c(cc1OC)C(=NO)CCCC2,?,-0.9,4.1%,-1.5%,0.8%,.
O=C(c1ccc(COc2ccc3c(c2)CCC3)o1)N1CCN(c2ccccc2)CC1,?,-72.5*,-6.3%,-33.8%,14.6µM*,-10.1%
Cc1ccc(-n2c(=O)[nH]c3sc4c(c3c2=O)CCNC4)cc1C,0.7%,.,-6.6%,-7.5%,?,.
COc1ccc(CCn2c(=N)c(C(=O)NC3CCCC3)cc3c(=O)n4ccccc4nc32)cc1OC,0.651µM*,-2.8,11.4%,3.5%,0.731µM*,121.5%
CC1CCN(C(=O)CSc2nc3c(c(=O)n2C)SC(C)C3)CC1 (stereo unspecified),20.6µM*,i,-10.7%,1.3%,?,1.8%
CN(C)c1ccc(Nc2nc(N)c([N+](=O)[O-])c(N3CCOCC3)n2)cc1,25.9µM*,-86.7*,-29.3%,-22.2%,?,-14.7%
OC(c1ccc2c(c1)CN(Cc1ccc3nsnc3c1)CCO2)C1CCCCC1 (stereo unspecified),-4.0%,.,.,.,5.2%,.
COC(=O)/C=C/c1ccc2c(c1)S(=O)(=O)N(C1CCCC1)[C@H]2CC(=O)OC,?,.,?,-36.4%,0.631µM*,.
SMILES,DT40 TDP1 no CPT,IL1B secr inh,TGFb inhibitor,HepG2 viability,TDP1 cell CPT,ASM inhibitor
Oc1ccc(/C=N/Nc2nc(N3CCCC3)nc(N3CCCC3)n2)cc1O,5.8µM*,34.0,-1.9%,-19.5%,?,32.9%
COc1ccc(CNS(=O)(=O)c2ccc(-c3cc(C(F)(F)F)on3)s2)cc1OC,5.17µM*,.,0.0%,-34.5%,9.2µM*,.
C=CCc1ccc(OCC(O)CN2CCN(Cc3ccc(Cl)cc3)CC2)c(OC)c1 (stereo unspecified),20.6µM*,?,?,-62.3%,?,-1.7%
CCN(CC)c1cccc(OC2=NS(=O)(=O)c3ccccc32)c1,16.4µM*,3.5,-26.9%,-22.9%,8.2µM*,12.7%
Cc1nc(-c2cccc(NC(=O)Nc3ccc([N+](=O)[O-])cc3)c2)no1,4.61µM*,.,?,-56.0%,5.17µM*,.
CCN(CC)C(=O)c1sc(NC(=O)C2c3ccccc3Oc3ccccc32)c(C(=O)OC(C)C)c1C,0.116µM*,.,-0.5%,-21.1%,?,.
c1ccc(Nc2cc(Nc3ccccc3)[nH]n2)cc1,?,-25.4,15.8µM*,10µM*,?,-2.6%
Cc1nc(-c2ccc(C(=O)Nc3cc(S(N)(=O)=O)ccc3C)cc2)cs1,?,-1.2,-2.5%,-3.0%,-22.2%,-0.5%
C[C@H]1NC(=O)[C@@]2(C)[C@H](c3ccccc3)[C@H]3COc4ccccc4[C@@H]3N2C1=O,?,0.0,5.3%,3.8%,?,4.3%
CC1(C(=O)Nc2cnc3ccccc3c2)CCN1Cc1ccccc1OC(F)F (stereo unspecified),16.4µM*,.,?,-29.6%,23.1µM*,.
Cc1c(C(=O)NCc2ccc(Cl)cc2)oc2ccc3c(c12)C(=O)CC(C)(C)O3,14.6µM*,.,.,-1.7%,?,.
CCOC(=O)C(Cc1ccccc1)NC(=O)CCc1c(C)nc2ncnn2c1C (stereo unspecified),-16.1%,-4.7,-8.7%,6.9%,?,-1.1%
O=C(Nc1cccc(Cl)c1)c1csc([C@H]2C[C@H](O)[C@@H](CO)O2)n1,?,-2.7,2.6%,-11.6%,18.4µM*,.
CC1CCN(C(=O)c2ccc(-c3ccccc3Cl)o2)CC1,?,-100.3*,-5.0%,-13.5%,-2.4%,-0.8%
Cc1cc(=O)[nH]c(NN=Cc2c(Cl)cccc2Cl)n1,-25.0%,-29.1,0.0%,5.4%,15.3%,3.4%
O=C(CCC(=O)N1CCSc2ccccc21)NCc1ccccc1,-9.3%,-12.3,-0.6%,-0.6%,?,0.4%
O=C(Nc1ccc(N2CCN(C(=O)c3cccs3)CC2)cc1)c1ccccc1F,18.4µM*,-61.9*,-14.1%,6.3%,?,-1.4%
Cn1nc(C(C)(C)C)cc1C(=O)N1CCCCC1c1cc(C(=O)Nc2cccc(C#N)c2)no1 (stereo unspecified),16.4µM*,7.2,5.6%,-8.4%,20.6µM*,.
COc1ccccc1CNC(=O)CCCn1c(=O)c2ccccc2n(Cc2ccc(F)cc2)c1=O,?,.,-9.7%,6.3%,16.4µM*,.
O=C(Cc1ccc(Cl)cc1)NN1C(=O)c2ccccc2C1=O,-18.6%,6.2,-14.8%,2.2%,?,0.6%
COc1ccc(CNC(=O)c2cc3c(=O)n(Cc4cccs4)ccc3nc2C)cc1,-27.7%,.,-9.5%,-10.3%,?,.

# Screens deposited in PubChem by National Center for Advancing Translational Sciences (NCATS).
